# Source: the supplement of paper PMC10732440
# ± gives the standard deviation of the averaged measurements.
# System: Caenorhabditis elegans N2 infected with Nematocida parisii ERTm1
# Assay: progeny production relative to DMSO uninfected control; higher = more progeny despite microsporidia infection (inhibition of infection with low host toxicity)
# Conditions: infection time 6 days; 40 µM
# Protocol: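 Bleach-synchronised C. elegans N2 L1 larvae (100 per well) were grown in 96-well plates in K-medium with 5x E. coli OP50 and 15,000 N. parisii spores/uL, plus Pandemic Response Box compound at 100 uM or 40 uM (1% DMSO), for 6 days at 21 C with shaking. Worms were stained with Rose Bengal, scanned on a flatbed scanner and counted with WorMachine. Progeny production is given as % of the DMSO uninfected control (triplicate wells), so higher values mean the compound restores progeny despite infection.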
row,Compound,progeny production
1,C[C@H](Cn1cnc2c(N)ncnc21)OCP(=O)(O)O,6.28 ± 6.8%
2,c1ccc(Cn2c(-c3ccccn3)nc3ccccc32)cc1,3.12 ± 1.9%
3,CCCCOC(=O)Nc1cc2nc(C3CCCCC3)[nH]c2cc1N(CC)CC,6.28 ± 3%
4,Nc1ccc(-c2nc3cc(C(F)(F)F)ccc3n2C23CC4CC(CC(C4)C2)C3)cc1,5.81 ± 2.1%
5,O=C(CCCC(F)(F)F)N1CCC(c2nc(-c3nccs3)no2)CC1,5.21 ± 1.1%
6,NC(=S)N/N=C/c1ncccc1N,8.43 ± 4.5%
7,CCC(C)n1ncn(-c2ccc(N3CCN(c4ccc(OCC5COC(Cn6cncn6)(c6ccc(Cl)cc6Cl)O5)cc4)CC3)cc2)c1=O (stereo not given),4.85 ± 1.2%
8,Nc1nc(-c2ccccc2)nc2c1ncn2[C@@H]1O[C@H](COS(=O)(=O)NC(=O)c2ccccc2O)[C@@H](O)[C@H]1O,6.94 ± 2.3%
9,O=C1c2cccc3cccc(c23)C(=O)N1CC1CO1 (stereo not given),7.39 ± 4.7%
10,C=C(C)[C@@H]1CC[C@]2(C(=O)O)CC[C@]3(C)[C@H](CC[C@@H]4[C@@]5(C)CC[C@H](O)C(C)(C)[C@@H]5CC[C@]43C)[C@@H]12,6.56 ± 0.21%
11,O=C(O)CSc1cc(NS(=O)(=O)c2cccc3cccnc23)c2ccccc2c1O,6.14 ± 2.5%
12,O=C(Cn1cnc2ccccc2c1=O)Nc1ccccc1,5.46 ± 4.2%
13,CC[C@@]1(O)C(=O)OCc2c1cc1n(c2=O)Cc2cc3c(CN(C)C)c(O)ccc3nc2-1,7.48 ± 1.6%
14,NC[C@H]1O[C@H](O[C@H]2[C@H](O)[C@@H](O[C@H]3O[C@H](CO)[C@@H](O)[C@H](N)[C@H]3O)[C@H](N)C[C@@H]2N)[C@H](N)C[C@@H]1O,6.6 ± 2.4%
15,O=C(CCc1ccc2c(c1)OCO2)NCc1ccc(-c2ccccc2F)cc1,5.04 ± 3.2%
16,C[C@H]1[C@@H](c2cccc(C(F)(F)F)c2)OC(=O)N1C(=O)NCc1cncc2ccccc12,2.28 ± 1.4%
17,CCC(C)NCC(O)Cn1c2ccc(Cl)cc2c2cc(Cl)ccc21 (stereo not given),7.33 ± 7%
18,Fc1ccc(-n2cc(Cn3c(-c4cccc(F)c4)nc4ccccc43)nn2)cc1,3.69 ± 0.39%
19,CCCCC(CC)CNC(=N)NC(=N)NCCCCCCNC(=N)NC(=N)NCC(CC)CCCC (stereo not given),5.25 ± 0.29%
20,O=C(CP(=O)(O)O)NCCc1cccc(Oc2ccccc2)c1,4.04 ± 0.94%
21,CC(=O)Oc1ccccc1C(=O)Nc1ncc([N+](=O)[O-])s1,3.11 ± 1.7%

# Same assay, conditions: infection time 6 days; 100 µM
row,Compound,progeny production
1,C[C@H](Cn1cnc2c(N)ncnc21)OCP(=O)(O)O,17.4 ± 6%
2,c1ccc(Cn2c(-c3ccccn3)nc3ccccc32)cc1,4.55 ± 2.1%
3,CCCCOC(=O)Nc1cc2nc(C3CCCCC3)[nH]c2cc1N(CC)CC,13.5 ± 8.2%
4,Nc1ccc(-c2nc3cc(C(F)(F)F)ccc3n2C23CC4CC(CC(C4)C2)C3)cc1,17 ± 6%
5,O=C(CCCC(F)(F)F)N1CCC(c2nc(-c3nccs3)no2)CC1,8.6 ± 8.7%
6,NC(=S)N/N=C/c1ncccc1N,18.8 ± 12%
7,CCC(C)n1ncn(-c2ccc(N3CCN(c4ccc(OCC5COC(Cn6cncn6)(c6ccc(Cl)cc6Cl)O5)cc4)CC3)cc2)c1=O (stereo not given),22.8 ± 5.2%
8,Nc1nc(-c2ccccc2)nc2c1ncn2[C@@H]1O[C@H](COS(=O)(=O)NC(=O)c2ccccc2O)[C@@H](O)[C@H]1O,6.74 ± 3.1%
9,O=C1c2cccc3cccc(c23)C(=O)N1CC1CO1 (stereo not given),44.9 ± 30%
10,C=C(C)[C@@H]1CC[C@]2(C(=O)O)CC[C@]3(C)[C@H](CC[C@@H]4[C@@]5(C)CC[C@H](O)C(C)(C)[C@@H]5CC[C@]43C)[C@@H]12,9.57 ± 2%
11,O=C(O)CSc1cc(NS(=O)(=O)c2cccc3cccnc23)c2ccccc2c1O,14.5 ± 8.5%
12,O=C(Cn1cnc2ccccc2c1=O)Nc1ccccc1,8.2 ± 5.5%
13,CC[C@@]1(O)C(=O)OCc2c1cc1n(c2=O)Cc2cc3c(CN(C)C)c(O)ccc3nc2-1,10 ± 2.5%
14,NC[C@H]1O[C@H](O[C@H]2[C@H](O)[C@@H](O[C@H]3O[C@H](CO)[C@@H](O)[C@H](N)[C@H]3O)[C@H](N)C[C@@H]2N)[C@H](N)C[C@@H]1O,11.7 ± 16%
15,O=C(CCc1ccc2c(c1)OCO2)NCc1ccc(-c2ccccc2F)cc1,14 ± 6.8%
16,C[C@H]1[C@@H](c2cccc(C(F)(F)F)c2)OC(=O)N1C(=O)NCc1cncc2ccccc12,7.48 ± 6.2%
17,CCC(C)NCC(O)Cn1c2ccc(Cl)cc2c2cc(Cl)ccc21 (stereo not given),6.85 ± 6.4%
18,CCCCC(CC)CNC(=N)NC(=N)NCCCCCCNC(=N)NC(=N)NCC(CC)CCCC (stereo not given),24.3 ± 32%
19,CC(=O)Oc1ccccc1C(=O)Nc1ncc([N+](=O)[O-])s1,10.8 ± 5.3%
